Source: PubChem BioAssay (NCATS)
Records with an inconclusive call do not appear. A call without a number means that no potency is given here. Activity calls are given as the source filed them. Unless noted, calls come from the whole dose curve; as a rule, active = well fitted curve in the direction sought with a large enough effect; inconclusive = small, poorly fitted or top-dose-only effect, or another doubt; inactive = no such curve, though single readings can be large; an effect the other way counts as inactive or inconclusive.

Assays:
[1] = target: T1, Hexokinase-4 (Homo sapiens) + Glucokinase regulatory protein (Homo sapiens) (UniProt P35557+Q14397); assay: qHTS assay for inhibitors of recombinant human GCK-GKRP interaction: ADP-Glo assay (AID 743206)
Summary of the method: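 Pin-transferred compounds meet a 15 nM GST-GCK/15 nM FLAG-GKRP/2 uM S6P mix (dispense concentrations). ATP is then added to 0.4 mM final with 5 mM glucose, and the reaction runs 60 min at room temperature. ADP is quantified luminescently.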

[2] = target: T1, Hexokinase-4 (Homo sapiens) + Glucokinase regulatory protein (Homo sapiens); assay: qHTS assay for inhibitors of recombinant human GCK-GKRP interaction: HTRF assay (AID 743207)
Summary of the method: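 Steps: dispense GCK–GKRP complex (5 nM each, GST- and FLAG-tagged) with 2 uM S6P; pin in compounds; add XL665/Eu-cryptate-labelled antibodies; incubate 60 min at room temperature; read time-resolved FRET at 665 and 615 nm.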

[3] = Natriuretic polypeptide receptor (hNpr1) antagonism - Pilot counterscreen GloSensor control cell line (AID 1347045; calls by dose curve; note: series mostly up to about 38 µM)
Summary of the method: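 Cells were first seeded and incubated overnight at 37C, then loaded with 2% GloSensor substrate for 2 h. Compounds were added for 30 min at room temperature, followed by a baseline read, 50 uM SNP and a final read after 20 min.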

[4] = NS1 protein of Zika virus - qHTS assay to identify small molecule inhibitors in human HEK 293 cells (AID 1347053); note: series mostly up to about 46 µM; nearly all actives have a fitted effect of over 55% in size
Summary of the method: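 Compound-treated (1 h pre-infection) HEK 293 cells infected with ZIKV MR766, MOI = 0.5; after 24 h at 37 C, NS1 read by TR-FRET; data normalized to uninfected and infected controls.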

[5] = target: T2, Tyrosine-protein phosphatase non-receptor type substrate 1 (Homo sapiens) + Leukocyte surface antigen CD47 (Homo sapiens) (UniProt P78324+Q08722); assay: CD47-SIRPalpha protein protein interaction - LANCE assay qHTS validation (AID 1347057; active = well fitted curve in the direction sought with a large enough effect in the signal ratio, with a control signal flat, not every such curve was filed as active; the % refers to the signal ratio; note: series mostly up to about 38 µM)
Summary of the method: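 Inhibition of soluble CD47/SIRPalpha ectodomain association by titrated compounds, measured as 665/615 nm time-resolved FRET ratio after sequential 30 min room-temperature incubations.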

[6] = target: T2, Tyrosine-protein phosphatase non-receptor type substrate 1 (Homo sapiens) + Leukocyte surface antigen CD47 (Homo sapiens); assay: CD47-SIRPalpha protein protein interaction - HTRF assay qHTS validation (AID 1347058; active = well fitted curve in the direction sought with a large enough effect in the signal ratio, not every such curve was filed as active; the % refers to the signal ratio; note: series mostly up to about 38 µM)
Summary of the method: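 Soluble extracellular domains (6His-CD47, Avi-tag-biotinylated SIRPalpha) in PBS pH 7.4 with 0.05% IGEPAL CA-630. Compounds were preincubated 30 min at RT with CD47 and anti-His-Eu, then SIRPalpha and SAV-XL665 were added. TR-FRET 665/615 ratio.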

[7] = target: T2, Tyrosine-protein phosphatase non-receptor type substrate 1 (Homo sapiens) + Leukocyte surface antigen CD47 (Homo sapiens); assay: CD47-SIRPalpha protein protein interaction - Alpha assay qHTS validation (AID 1347059);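 note: bead proximity luminescence from CD47 binding SIRPalpha after compound preincubation with SIRPalpha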
Summary of the method: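 In PBS (pH 7.4) with 0.05% IGEPAL CA-630, compound is preincubated with biotin-Avi-SIRPalpha ectodomain before His-CD47 ectodomain and affinity beads are added. Light-protected room-temperature incubations; AlphaScreen readout.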

[8] = target: Parathyroid hormone/parathyroid hormone-related peptide receptor (Homo sapiens) (UniProt Q03431); assay: qHTS for PTHR1 Agonists: Optimization Screen against the NCGC LOPAC library (AID 1347079);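 note: GloSensor cAMP luminescence in HEK-293 GP2 cells expressing human PTHR1 with IBMX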
Summary of the method: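 HEK-293 GP2 cells, PTHR1 + GloSensor cAMP; 3000 cells/well, o/n. Luciferin + IBMX 0.5mM each (stock), 1 hr 37C. Cpd titration, 1 hr 37C. Lum after 15 min RT. Ctrl M-PTH(1-15) top 10uM.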

[9] = test system: Zika virus NS2B-NS3 protease; assay: Primary screen GU AMC qHTS for Zika virus inhibitors (AID 1347154); note: nearly all actives have a fitted effect of over 70% in size
Summary of the method: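 Unlinked Zika NS2B hydrophilic domain/NS3 protease domain noncovalent complex (25 nM final) in 10 mM Tris-HCl pH 8.0, 0.01% Tween 20, with AMC peptide substrate. Fluorescence (ex 340, em 450 nm) change over 15 min, room temperature; percent inhibition fitted to 4-parameter Hill equation.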

[10] = qHTS to identify inhibitors of the type 1 interferon - major histocompatibility complex class I in skeletal muscle: primary screen against the NCATS LOPAC collection (AID 1347405);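 note: human myoblasts with HiBiT tag on endogenous HLA-B stimulated by IFN-beta; lytic HiBiT luminescence reporting HLA-B protein level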
Summary of the method: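 First, engineered myoblasts carrying HLA-B-HiBiT were seeded in medium lacking dexamethasone with 4 ng/ml IFN-beta. After 1 hr, compounds were pinned in (top 46 uM final, 7 points). After 24 hrs at 37 C, luminescence was measured following 10 min lysis.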

[11] = Validation qHTS assay for inhibitors of Activation Induced Cytidine Deaminase (AID): UDG Counterscreen signal (AID 1347427)
Summary of the method: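 Fluorescence at 560 nm excitation, 665 nm emission reports UDG signal after 250 mM NaOH (2x) addition and 30 min. Enzymes (AID 1 uM, UDG 2 U/mL, at 4/3x) preincubated 10 min with compound, then 4 h with 4x 250 nM DJC20/DJC23 substrate at room temperature.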

[12] = target: Single-stranded DNA cytosine deaminase (Homo sapiens) (UniProt Q9GZX7); assay: Validation qHTS assay for inhibitors of Activation Induced Cytidine Deaminase (AID): AID signal (AID 1347429)
Summary of the method: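 Steps: dispense AID with UDG; pin-transfer compound up to 114 uM final; add DJC20/DJC23 substrate and hold 4 hr at room temperature; add NaOH, hold 30 min; read FRET signal (540/590 nm).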

[13] = Primary qHTS for inhibitors of La Crosse Virus (LACV) - induced cell death in SH-SY5Y cells (AID 1508616);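 note: top concentration of the series differs between compounds; higher means more rescue of cells from virus-induced death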
Summary of the method: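 SH-SY5Y, 6000 cells/well; cpd via pin tool in DMSO; LACV 0.01 MOI; 6 d 37C 5% CO2; ATPLite, 5 min RT; luminescence normalized to ±virus DMSO controls.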

[14] = target: Calcium and integrin-binding protein 1 (Homo sapiens) (UniProt Q99828); assay: Validation qHTS for Identification of Calcium Integrin Binding protein 1 (CIB1) Competitor (AID 1508618)
Summary of the method: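 In this qHTS validation, the LOPAC set (up to 114 uM) was tested for blocking CIB1 binding to a fluorescein-tagged alphaIIb peptide, with FP detection at 480/540 nm.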

[15] = Primary qHTS for small molecule stabilizers of the endoplasmic reticulum resident proteome: Secreted ER Calcium Modulated Protein (SERCaMP) assay (AID 1508630)
Summary of the method: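 The SH-SY5Y reporter protocol was run at 3 concentrations up to 38.3 uM (primary) or 11 concentrations (follow-up): 16 h compound, 100 nM thapsigargin for 4 h, then extracellular luciferase luminescence.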

[16] = target: N-terminal Xaa-Pro-Lys N-methyltransferase 1 (Homo sapiens) (UniProt Q9BV86); assay: Confirmatory qHTS for Inhibitors of N-terminal methyltransferase 1 (NTMT1): MTaseGlo Assay (AID 1645874); note: potency is the fitted concentration of half-maximal effect; nearly all actives have a fitted effect of over 65% in size
Summary of the method: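 Room-temperature NTMT1 reaction, 30 min, with 100 uM SAM and 1 uM SPKRIA substrate; enzyme 125 nM. Read-out: MTase-Glo luminescence, normalized to no-enzyme and DMSO controls.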

[17] = target: Metallo-beta-lactamase type 2 (Klebsiella pneumoniae) (UniProt C7C422); assay: qHTS to identify inhibitors of the New Delhi Metallo-beta-lactamase (NDM): assay validation screen against the NCATS LOPAC Collection (AID 1794843);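 note: nitrocefin turnover by NDM-1 measured as 485 nm absorbance at plateau; series mostly up to about 38 µM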
Summary of the method: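 Nitrocefin hydrolysis (50 uM substrate stock) by NDM-1, 2 nM final, was followed by 485 nm absorbance after compound preincubation; buffer was 50 mM HEPES pH 7.0, 1 uM ZnSO4, 0.01% Tween20.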

[18] = target: Glutathione peroxidase 1 (Homo sapiens) (UniProt P07203); assay: Primary qHTS Assay for Inhibitors of Recombinant Selenoprotein Glutathione Peroxidase 1 (GPX1) (AID 1845191); note: nearly all actives have a fitted effect of over 65% in size
Summary of the method: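 GPX1 10 nM, GR 100 nM, GSH 1 mM, NADPH 0.5 mM, CHP 0.5 mM (final). 30-min cpd preincubation, RT. Ex340/Em450 read t=0, t=15 min.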

[19] = target: Phospholipid hydroperoxide glutathione peroxidase GPX4 (Homo sapiens) (UniProt P36969); assay: Primary qHTS Assay for Inhibitors of Recombinant Selenoprotein Glutathione Peroxidase 4 (GPX4) (AID 1845192); details: outcome: dose series up to 50 µM unless noted; note: nearly all actives have a fitted effect of over 65% in size
Summary of the method: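 qHTS, GR-coupled: GPX4 200 nM + cpd 30 min RT → GSH 1 mM, NADPH 0.5 mM, GR 100 nM → CHP 0.5 mM start; fluor 340/450 at t0 and t15 min; no-enzyme wells as control.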

T2 sequence (P78324 whole entry, looked up, the tested form may be a part): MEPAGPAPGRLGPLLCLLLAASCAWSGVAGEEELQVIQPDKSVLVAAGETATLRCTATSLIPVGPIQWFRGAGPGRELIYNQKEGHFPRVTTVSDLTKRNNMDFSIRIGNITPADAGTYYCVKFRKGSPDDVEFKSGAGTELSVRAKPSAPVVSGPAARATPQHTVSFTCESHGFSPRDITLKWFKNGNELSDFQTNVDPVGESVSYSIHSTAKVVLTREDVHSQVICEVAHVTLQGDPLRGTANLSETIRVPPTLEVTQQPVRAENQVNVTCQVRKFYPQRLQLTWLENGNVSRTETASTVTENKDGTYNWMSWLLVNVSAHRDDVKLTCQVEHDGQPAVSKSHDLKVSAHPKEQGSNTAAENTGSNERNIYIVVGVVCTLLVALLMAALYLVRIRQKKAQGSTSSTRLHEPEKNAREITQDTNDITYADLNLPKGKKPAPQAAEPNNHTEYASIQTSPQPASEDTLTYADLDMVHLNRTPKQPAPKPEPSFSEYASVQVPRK
T2 sequence (Q08722 whole entry, looked up, the tested form may be a part): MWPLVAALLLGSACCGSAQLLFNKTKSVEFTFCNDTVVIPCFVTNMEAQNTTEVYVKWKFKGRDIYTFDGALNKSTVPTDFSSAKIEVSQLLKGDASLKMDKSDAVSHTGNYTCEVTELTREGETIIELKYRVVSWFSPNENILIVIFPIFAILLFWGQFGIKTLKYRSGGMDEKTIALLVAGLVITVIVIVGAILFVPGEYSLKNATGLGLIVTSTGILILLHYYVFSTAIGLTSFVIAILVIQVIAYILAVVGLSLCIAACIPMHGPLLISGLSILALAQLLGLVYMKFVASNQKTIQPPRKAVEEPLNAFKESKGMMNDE
T1 sequence (P35557 whole entry, looked up): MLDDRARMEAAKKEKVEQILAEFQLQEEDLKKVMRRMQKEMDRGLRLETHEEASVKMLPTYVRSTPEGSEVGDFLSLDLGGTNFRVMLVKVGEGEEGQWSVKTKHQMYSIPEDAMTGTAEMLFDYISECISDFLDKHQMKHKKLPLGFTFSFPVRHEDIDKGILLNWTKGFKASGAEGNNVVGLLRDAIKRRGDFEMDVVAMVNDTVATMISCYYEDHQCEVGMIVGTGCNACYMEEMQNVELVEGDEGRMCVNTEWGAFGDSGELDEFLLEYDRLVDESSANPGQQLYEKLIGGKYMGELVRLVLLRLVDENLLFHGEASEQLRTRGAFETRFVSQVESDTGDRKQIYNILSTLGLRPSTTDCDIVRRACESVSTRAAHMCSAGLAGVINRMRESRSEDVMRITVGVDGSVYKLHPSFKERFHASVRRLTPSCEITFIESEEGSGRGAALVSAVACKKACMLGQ
T1 sequence (Q14397 whole entry, looked up): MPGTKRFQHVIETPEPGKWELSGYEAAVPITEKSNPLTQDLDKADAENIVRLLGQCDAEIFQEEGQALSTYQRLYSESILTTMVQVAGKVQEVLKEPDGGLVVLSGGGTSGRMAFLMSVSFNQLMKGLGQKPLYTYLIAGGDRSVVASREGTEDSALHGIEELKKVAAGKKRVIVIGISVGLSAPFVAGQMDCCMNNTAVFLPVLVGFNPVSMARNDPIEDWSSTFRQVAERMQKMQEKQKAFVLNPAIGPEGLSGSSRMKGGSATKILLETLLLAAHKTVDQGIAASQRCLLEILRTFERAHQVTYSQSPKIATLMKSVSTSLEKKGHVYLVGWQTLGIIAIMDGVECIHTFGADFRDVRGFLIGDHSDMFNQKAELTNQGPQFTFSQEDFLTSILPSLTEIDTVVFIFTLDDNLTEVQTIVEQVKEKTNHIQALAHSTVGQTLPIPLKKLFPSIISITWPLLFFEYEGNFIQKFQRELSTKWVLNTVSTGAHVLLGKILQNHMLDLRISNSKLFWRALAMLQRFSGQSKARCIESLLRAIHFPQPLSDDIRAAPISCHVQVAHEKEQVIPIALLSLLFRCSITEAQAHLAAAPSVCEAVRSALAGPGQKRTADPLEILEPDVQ
Metallo-beta-lactamase type 2 (Klebsiella pneumoniae), sequence (C7C422 whole entry, looked up): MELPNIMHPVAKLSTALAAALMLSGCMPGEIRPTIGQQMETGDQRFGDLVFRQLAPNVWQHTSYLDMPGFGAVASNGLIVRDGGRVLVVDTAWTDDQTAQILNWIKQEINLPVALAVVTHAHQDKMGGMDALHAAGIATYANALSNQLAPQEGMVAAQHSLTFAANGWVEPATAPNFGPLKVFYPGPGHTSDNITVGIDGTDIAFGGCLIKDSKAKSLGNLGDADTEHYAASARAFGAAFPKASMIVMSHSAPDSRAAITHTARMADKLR
N-terminal Xaa-Pro-Lys N-methyltransferase 1 (Homo sapiens), sequence (Q9BV86 whole entry, looked up): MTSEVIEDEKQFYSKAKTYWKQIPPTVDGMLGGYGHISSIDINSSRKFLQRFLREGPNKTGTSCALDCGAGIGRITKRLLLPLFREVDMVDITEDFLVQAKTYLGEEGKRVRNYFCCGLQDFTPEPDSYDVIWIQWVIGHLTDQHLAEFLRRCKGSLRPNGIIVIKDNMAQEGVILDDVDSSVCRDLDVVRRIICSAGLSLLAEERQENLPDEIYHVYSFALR
Phospholipid hydroperoxide glutathione peroxidase GPX4 (Homo sapiens), sequence (P36969 whole entry, looked up): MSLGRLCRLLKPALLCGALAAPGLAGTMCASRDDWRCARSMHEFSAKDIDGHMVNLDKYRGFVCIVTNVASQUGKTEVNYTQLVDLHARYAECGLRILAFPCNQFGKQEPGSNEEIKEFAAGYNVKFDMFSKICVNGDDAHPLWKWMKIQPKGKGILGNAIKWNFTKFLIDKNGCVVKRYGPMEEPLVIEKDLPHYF
Single-stranded DNA cytosine deaminase (Homo sapiens), sequence (Q9GZX7 whole entry, looked up): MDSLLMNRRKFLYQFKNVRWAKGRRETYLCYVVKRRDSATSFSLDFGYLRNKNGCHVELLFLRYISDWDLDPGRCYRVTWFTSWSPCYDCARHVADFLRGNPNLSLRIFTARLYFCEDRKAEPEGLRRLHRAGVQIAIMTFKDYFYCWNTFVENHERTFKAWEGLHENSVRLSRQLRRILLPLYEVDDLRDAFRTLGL
Parathyroid hormone/parathyroid hormone-related peptide receptor (Homo sapiens), sequence (Q03431 whole entry, looked up): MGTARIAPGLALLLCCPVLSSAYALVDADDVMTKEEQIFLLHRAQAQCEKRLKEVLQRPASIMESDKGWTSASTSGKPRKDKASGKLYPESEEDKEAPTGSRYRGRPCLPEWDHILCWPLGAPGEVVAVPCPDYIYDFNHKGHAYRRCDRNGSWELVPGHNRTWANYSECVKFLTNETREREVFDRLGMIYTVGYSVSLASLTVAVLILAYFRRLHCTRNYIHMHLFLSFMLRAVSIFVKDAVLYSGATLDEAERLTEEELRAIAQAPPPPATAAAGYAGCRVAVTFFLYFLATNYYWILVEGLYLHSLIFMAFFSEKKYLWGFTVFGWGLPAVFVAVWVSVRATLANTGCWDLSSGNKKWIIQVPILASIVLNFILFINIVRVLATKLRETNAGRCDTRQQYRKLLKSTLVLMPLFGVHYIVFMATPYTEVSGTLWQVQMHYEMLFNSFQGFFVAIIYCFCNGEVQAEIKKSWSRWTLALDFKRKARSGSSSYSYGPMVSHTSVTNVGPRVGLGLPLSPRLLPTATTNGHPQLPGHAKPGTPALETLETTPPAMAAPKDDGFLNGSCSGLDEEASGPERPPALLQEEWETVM
Calcium and integrin-binding protein 1 (Homo sapiens), sequence (Q99828 whole entry, looked up): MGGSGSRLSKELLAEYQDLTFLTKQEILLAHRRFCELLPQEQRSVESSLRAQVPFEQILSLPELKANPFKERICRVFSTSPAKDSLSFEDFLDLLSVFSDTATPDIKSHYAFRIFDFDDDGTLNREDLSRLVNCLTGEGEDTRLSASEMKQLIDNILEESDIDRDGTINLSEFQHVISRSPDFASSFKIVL
Glutathione peroxidase 1 (Homo sapiens), sequence (P07203 whole entry, looked up): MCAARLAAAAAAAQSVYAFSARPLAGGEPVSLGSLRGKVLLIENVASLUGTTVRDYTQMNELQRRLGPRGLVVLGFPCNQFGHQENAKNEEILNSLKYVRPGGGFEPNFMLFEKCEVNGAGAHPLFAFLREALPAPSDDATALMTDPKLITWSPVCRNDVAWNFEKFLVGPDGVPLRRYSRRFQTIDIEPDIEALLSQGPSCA

Compound: Cc1cccc(/C=C/c2ccccc2)n1
- outcome [1]: inactive
- outcome [2]: inactive
- Potency [3]: inactive
- outcome [4]: inactive
- outcome [5]: inactive
- outcome [6]: inactive
- Potency [7]: inactive
- outcome [8]: inactive
- Potency [9]: inactive
- Potency [10]: inactive
- outcome [11]: inactive
- Potency [12]: inactive
- outcome [13]: inactive
- outcome [14]: inactive
- Potency [15]: inactive
- Potency [16]: 27.4 µM (active)
- Potency [17]: inactive
- Potency [18]: inactive
- Potency [19]: inactive
